# Experimental data reported in the supplement of paper PMC4466140.
# Columns and labels:
# Experiment in all cases: SPOT peptide array binding signal intensity (averaged, normalized) (arbitrary units (background-subtracted, floor 0; scale differs between SH3 domains)); higher = stronger binding of the SH3 domain to the peptide
# [1] = target: AgAbp1
# Procedure, shortened: (§1)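 To measure binding, SH3 domains from four yeast species were fused to GST, expressed in E. coli BL21(DE3) and purified on glutathione Sepharose. Each domain was incubated at 10 μg/ml overnight at 4°C on cellulose membranes with synthetic 15-mer peptides whose cysteines were replaced by serines. Anti-GST antibody, an HRP anti-mouse secondary and luminol were used for detection, and images were quantified with Genespotter. Reported binding signal is normalized, background-subtracted spot intensity averaged over replicates, in arbitrary units that differ between domains.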
# [2] = target: AgBbc1
# Procedure, shortened: as §1
# [3] = target: AgBem1-D1
# Procedure, shortened: as §1
# [4] = target: AgBzz1-D1
# Procedure, shortened: as §1
# [5] = target: AgBzz1-D2
# Procedure, shortened: as §1
# [6] = target: AgCyk3
# Procedure, shortened: as §1
# [7] = target: AgFus1
# Procedure, shortened: as §1
# [8] = target: AgHof1
# Procedure, shortened: as §1
# [9] = target: AgHse1
# Procedure, shortened: as §1
# [10] = target: AgLsb1
# Procedure, shortened: as §1
# [11] = target: AgLsb4
# Procedure, shortened: as §1
# [12] = target: AgMyo5
# Procedure, shortened: as §1
# [13] = target: AgNbp2
# Procedure, shortened: as §1
# [14] = target: AgRvs167
# Procedure, shortened: as §1
# [15] = target: AgSho1
# Procedure, shortened: as §1
# [16] = target: AgSla1-D1-D2
# Procedure, shortened: as §1
# [17] = target: AgSla1-D3
# Procedure, shortened: as §1
# [18] = target: CaAbp1-D1
# Procedure, shortened: as §1
# [19] = target: CaAbp1-D2
# Procedure, shortened: as §1
# [20] = target: CaBbc1
# Procedure, shortened: as §1
# [21] = target: CaBem1-D1
# Procedure, shortened: as §1
# [22] = target: CaBzz1-D1
# Procedure, shortened: as §1
# [23] = target: CaBzz1-D2
# Procedure, shortened: as §1
# [24] = target: CaCyk3
# Procedure, shortened: as §1
# [25] = target: CaFus1
# Procedure, shortened: as §1
# [26] = target: CaHof1
# Procedure, shortened: as §1
# [27] = target: CaHse1
# Procedure, shortened: as §1
# [28] = target: CaLsb1
# Procedure, shortened: as §1
# [29] = target: CaLsb4
# Procedure, shortened: as §1
# [30] = target: CaMyo5
# Procedure, shortened: as §1
# [31] = target: CaNbp2
# Procedure, shortened: as §1
# [32] = target: CaRvs167
# Procedure, shortened: as §1
# [33] = target: CaRvs167-3
# Procedure, shortened: as §1
# [34] = target: CaSho1
# Procedure, shortened: as §1
# [35] = target: CaSla1-D1-D2
# Procedure, shortened: as §1
# [36] = target: CaSla1-D3
# Procedure, shortened: as §1
# [37] = target: ScAbp1
# Procedure, shortened: as §1
# [38] = target: ScBbc1
# Procedure, shortened: as §1
# [39] = target: ScBem1-D1
# Procedure, shortened: as §1
# [40] = target: ScBzz1-D1
# Procedure, shortened: as §1
# [41] = target: ScBzz1-D2
# Procedure, shortened: as §1
# [42] = target: ScCyk3
# Procedure, shortened: as §1
# [43] = target: ScFus1
# Procedure, shortened: as §1
# [44] = target: ScHof1
# Procedure, shortened: as §1
# [45] = target: ScHse1
# Procedure, shortened: as §1
# [46] = target: ScLsb1
# Procedure, shortened: as §1
# [47] = target: ScLsb2
# Procedure, shortened: as §1
# [48] = target: ScLsb3
# Procedure, shortened: as §1
# [49] = target: ScLsb4
# Procedure, shortened: as §1
# [50] = target: ScMyo3
# Procedure, shortened: as §1
# [51] = target: ScMyo5
# Procedure, shortened: as §1
# [52] = target: ScNbp2
# Procedure, shortened: as §1
# [53] = target: ScPex13
# Procedure, shortened: as §1
# [54] = target: ScRvs167
# Procedure, shortened: as §1
# [55] = target: ScSho1
# Procedure, shortened: as §1
# [56] = target: ScSla1-D1-D2
# Procedure, shortened: as §1
# [57] = target: ScSla1-D3
# Procedure, shortened: as §1
# [58] = target: SpAbp1-D1
# Procedure, shortened: as §1
# [59] = target: SpBbc1
# Procedure, shortened: as §1
# [60] = target: SpBzz1-D1
# Procedure, shortened: as §1
# [61] = target: SpBzz1-D2
# Procedure, shortened: as §1
# [62] = target: SpCyk3
# Procedure, shortened: as §1
# [63] = target: SpHof1
# Procedure, shortened: as §1
# [64] = target: SpHof1-2
# Procedure, shortened: as §1
# [65] = target: SpHof1-3
# Procedure, shortened: as §1
# [66] = target: SpHse1
# Procedure, shortened: as §1
# [67] = target: SpLsb1
# Procedure, shortened: as §1
# [68] = target: SpLsb4
# Procedure, shortened: as §1
# [69] = target: SpMyo1
# Procedure, shortened: as §1
# [70] = target: SpNbp2
# Procedure, shortened: as §1
# [71] = target: SpPex13
# Procedure, shortened: as §1
# [72] = target: SpRvs167
# Procedure, shortened: as §1
# [73] = target: SpSla1-D1-D2
# Procedure, shortened: as §1
# [74] = target: SpSla1-D3
# Procedure, shortened: as §1
binder,measurement,setting,value
VLRFLGFPLPIFEKG,SPOT peptide array binding signal intensity,[1],2
same,SPOT peptide array binding signal intensity,[2],≤ 0
same,SPOT peptide array binding signal intensity,[3],24.5
same,SPOT peptide array binding signal intensity,[4],15
same,SPOT peptide array binding signal intensity,[5],≤ 0
same,SPOT peptide array binding signal intensity,[6],≤ 0
same,SPOT peptide array binding signal intensity,[7],393
same,SPOT peptide array binding signal intensity,[8],9
same,SPOT peptide array binding signal intensity,[9],845
same,SPOT peptide array binding signal intensity,[10],7.75
same,SPOT peptide array binding signal intensity,[11],36
same,SPOT peptide array binding signal intensity,[12],0.5
same,SPOT peptide array binding signal intensity,[13],≤ 0
same,SPOT peptide array binding signal intensity,[14],1.67
same,SPOT peptide array binding signal intensity,[15],31
same,SPOT peptide array binding signal intensity,[16],3
same,SPOT peptide array binding signal intensity,[17],2
same,SPOT peptide array binding signal intensity,[18],4
same,SPOT peptide array binding signal intensity,[19],3.5
same,SPOT peptide array binding signal intensity,[20],≤ 0
same,SPOT peptide array binding signal intensity,[21],≤ 0
same,SPOT peptide array binding signal intensity,[22],≤ 0
same,SPOT peptide array binding signal intensity,[23],0.25
same,SPOT peptide array binding signal intensity,[24],≤ 0
same,SPOT peptide array binding signal intensity,[25],3750
same,SPOT peptide array binding signal intensity,[26],≤ 0
same,SPOT peptide array binding signal intensity,[27],35.8
same,SPOT peptide array binding signal intensity,[28],1
same,SPOT peptide array binding signal intensity,[29],≤ 0
same,SPOT peptide array binding signal intensity,[30],≤ 0
same,SPOT peptide array binding signal intensity,[31],129
same,SPOT peptide array binding signal intensity,[32],8.5
same,SPOT peptide array binding signal intensity,[33],22.2
same,SPOT peptide array binding signal intensity,[34],496
same,SPOT peptide array binding signal intensity,[35],4
same,SPOT peptide array binding signal intensity,[36],4
same,SPOT peptide array binding signal intensity,[37],1.5
same,SPOT peptide array binding signal intensity,[38],1.5
same,SPOT peptide array binding signal intensity,[39],11.5
same,SPOT peptide array binding signal intensity,[40],24
same,SPOT peptide array binding signal intensity,[41],14
same,SPOT peptide array binding signal intensity,[42],80.5
same,SPOT peptide array binding signal intensity,[43],404
same,SPOT peptide array binding signal intensity,[44],≤ 0
same,SPOT peptide array binding signal intensity,[45],2000
same,SPOT peptide array binding signal intensity,[46],≤ 0
same,SPOT peptide array binding signal intensity,[47],≤ 0
same,SPOT peptide array binding signal intensity,[48],≤ 0
same,SPOT peptide array binding signal intensity,[49],≤ 0
same,SPOT peptide array binding signal intensity,[50],0.5
same,SPOT peptide array binding signal intensity,[51],≤ 0
same,SPOT peptide array binding signal intensity,[52],19
same,SPOT peptide array binding signal intensity,[53],≤ 0
same,SPOT peptide array binding signal intensity,[54],≤ 0
same,SPOT peptide array binding signal intensity,[55],662
same,SPOT peptide array binding signal intensity,[56],3
same,SPOT peptide array binding signal intensity,[57],≤ 0
same,SPOT peptide array binding signal intensity,[58],1
same,SPOT peptide array binding signal intensity,[59],≤ 0
same,SPOT peptide array binding signal intensity,[60],3.5
same,SPOT peptide array binding signal intensity,[61],1
same,SPOT peptide array binding signal intensity,[62],3
same,SPOT peptide array binding signal intensity,[63],13.8
same,SPOT peptide array binding signal intensity,[64],5.5
same,SPOT peptide array binding signal intensity,[65],486
same,SPOT peptide array binding signal intensity,[66],1290
same,SPOT peptide array binding signal intensity,[67],≤ 0
same,SPOT peptide array binding signal intensity,[68],≤ 0
same,SPOT peptide array binding signal intensity,[69],≤ 0
same,SPOT peptide array binding signal intensity,[70],37.5
same,SPOT peptide array binding signal intensity,[71],5
same,SPOT peptide array binding signal intensity,[72],≤ 0
same,SPOT peptide array binding signal intensity,[73],3
same,SPOT peptide array binding signal intensity,[74],1
ILARAILTIPRVLDK,SPOT peptide array binding signal intensity,[61],1.5
same,SPOT peptide array binding signal intensity,[62],8.5
same,SPOT peptide array binding signal intensity,[63],82.2
same,SPOT peptide array binding signal intensity,[64],8.5
same,SPOT peptide array binding signal intensity,[65],158
same,SPOT peptide array binding signal intensity,[66],613
same,SPOT peptide array binding signal intensity,[67],2.25
same,SPOT peptide array binding signal intensity,[68],42
same,SPOT peptide array binding signal intensity,[69],1.5
same,SPOT peptide array binding signal intensity,[70],207
same,SPOT peptide array binding signal intensity,[71],131
same,SPOT peptide array binding signal intensity,[72],39.2
same,SPOT peptide array binding signal intensity,[73],≤ 0
same,SPOT peptide array binding signal intensity,[74],10
